Results published in PubChem BioAssay.
Active and inactive are the calls of the source.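 How the source made its calls, unless noted: active means compound raising the membrane signal above positive-control mean plus 3 SD in both repeats, and a primary screen hit; inactive means the rest.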

Target: Short transient receptor potential channel 6 (Mus musculus) (UniProt Q61143)
Assay: activation of mouse TRPC6 channel, confirmation, selectivity assay for TRPC4 activator project, cell-based, HEK293, membrane potential dye, duplicate (AID 434950;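 active means membrane potential signal rise above negative control mean plus 3 SD in both duplicates, also active in the earlier TRPC4 screen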;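 on activation: 0% = buffer only wells and 100% = acetylcholine maximal-effect wells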)
Details: HEK293 TRPC6, membrane potential fluorescence, at 10 µM; active compounds read high

Short transient receptor potential channel 6 (Mus musculus), sequence (Q61143 whole entry, looked up): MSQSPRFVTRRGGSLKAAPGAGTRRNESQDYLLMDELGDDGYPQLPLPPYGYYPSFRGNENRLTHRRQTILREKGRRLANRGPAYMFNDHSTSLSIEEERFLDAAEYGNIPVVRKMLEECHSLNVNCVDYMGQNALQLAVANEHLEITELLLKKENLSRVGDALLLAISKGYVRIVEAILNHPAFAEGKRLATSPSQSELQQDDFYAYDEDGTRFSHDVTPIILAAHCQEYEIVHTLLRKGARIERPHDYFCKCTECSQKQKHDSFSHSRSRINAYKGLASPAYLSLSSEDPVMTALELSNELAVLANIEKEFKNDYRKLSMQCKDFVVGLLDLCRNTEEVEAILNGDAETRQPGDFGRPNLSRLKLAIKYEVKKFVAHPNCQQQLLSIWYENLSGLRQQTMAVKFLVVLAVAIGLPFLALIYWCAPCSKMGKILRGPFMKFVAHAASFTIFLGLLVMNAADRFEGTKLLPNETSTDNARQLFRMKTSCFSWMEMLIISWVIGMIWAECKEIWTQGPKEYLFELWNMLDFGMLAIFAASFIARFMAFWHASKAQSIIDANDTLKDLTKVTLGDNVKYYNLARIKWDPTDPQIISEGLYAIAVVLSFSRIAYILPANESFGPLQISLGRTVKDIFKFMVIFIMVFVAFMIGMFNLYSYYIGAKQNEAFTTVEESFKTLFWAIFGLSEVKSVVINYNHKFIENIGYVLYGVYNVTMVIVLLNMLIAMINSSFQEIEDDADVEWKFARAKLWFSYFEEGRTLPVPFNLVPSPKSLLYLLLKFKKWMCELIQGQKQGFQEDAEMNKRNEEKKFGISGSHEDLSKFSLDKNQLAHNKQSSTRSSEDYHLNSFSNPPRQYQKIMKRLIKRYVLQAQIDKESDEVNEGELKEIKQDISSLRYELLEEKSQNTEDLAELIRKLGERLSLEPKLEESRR

Compound	activation	outcome
Cc1ccc2[nH]c3c(=O)n(CCc4cnc[nH]4)cnc3c2c1	27.5% (active)	
Cc1ccn2cc(CCNC(=O)C3CC=CCC3C(=O)O)nc2c1 (stereo not drawn)		inactive
CCOC(=O)C1(CCOc2ccccc2)CCN(Cc2ccc(OC)c(O)c2)CC1	66.5% (active)	
Cc1cc(OCCCn2ccnc2)cc(C)c1Cl	47.5% (active)	
CCn1cc(CN2CCCC(C(=O)Nc3ccc(-c4nc5ccccc5[nH]4)cc3)C2)c(C)n1 (stereo not drawn)	52% (active)	

Target: Short transient receptor potential channel 6 (Mus musculus) (UniProt Q61143)
Assay: TRPC6 potentiation by TRPC4 potentiator hits, confirmation, selectivity assay for TRPC4 potentiator project, HEK293 cells, membrane potential dye, duplicate (AID 434952)
Details: HEK293 TRPC6, membrane potential dye fluorescence, at 10 µM, maximal acetylcholine added after compound; active compounds read high

Compound	outcome
O=C(NC(=S)NNC(=O)[C@H]1C[C@@H]1c1ccccc1)c1cccc(F)c1	inactive
NCCCn1c(C(=O)c2cc(Cl)c(N)c(Cl)c2)c2ccccc2[n+]1[O-]	inactive
COC(=O)c1ccccc1N=Nc1c(N)[nH][nH]c1=O	inactive
O=C(CNS(=O)(=O)c1ccc2ccccc2c1)NCCc1ccccn1	inactive
CC(c1cccnc1)N(CCN(C)C)C(=O)Nc1ccc(Cl)c(Cl)c1 (stereo not drawn)	inactive
Cc1ccc(C(=O)NC(=S)NNC(=O)c2ccccc2)cc1	inactive
C=CCn1c(CCNC(=O)c2ccco2)nc2ccccc21	inactive
CCOC(=O)[C@@H]1CCNC[C@@H]1c1ccccc1	inactive
Cc1sc2nc(CSc3ccccc3)nc(NCCN(C)C)c2c1C	inactive
O=C(NCCc1cccc(Cl)c1)c1ccc(OC2CCN(Cc3ccccn3)CC2)cc1	inactive
CCOC(=O)C1(CCCc2ccccc2)CCN(Cc2cn(CC)nc2C)CC1	inactive
CCCN(CCC)CCCNC(=O)C1CCN(S(=O)(=O)c2cccc3nsnc23)CC1	inactive
CCN1C(=O)c2cccc3c(S(=O)(=O)Nc4ccccc4OC)ccc1c23	inactive
CCCN(CCC)CCCNC(=O)C1CCC(CNS(=O)(=O)c2cccc3nsnc23)CC1 (stereo not drawn)	inactive
CCN1CCN(c2ccc(S(=O)(=O)N3CCCCC3)cc2NC(=O)C(C)Oc2ccc(F)cc2)CC1 (stereo not drawn)	inactive
O=C(Nc1nnc(-c2ccccc2Cl)o1)c1nc2ccccc2s1	inactive
COc1ccc(-c2nn(-c3ccccc3)cc2CNCc2cccnc2)c(F)c1	inactive
Cc1ccc2oc(=O)c3cnn(CC(=O)NC4CCN(Cc5ccccc5)CC4)c3c2c1	inactive
CCCCC(=O)NNC(=S)NC(=O)c1ccc(C)cc1	inactive
COc1cc(/C=C/C(=O)c2ccc3c(c2)OCO3)cc(Cl)c1O	inactive

Compound	outcome
CN(C)C(CNC(=O)C1CC(=O)N(Cc2ccccc2)C1)c1ccccc1 (stereo not drawn)	inactive
Cc1ccccc1OCC(=O)NNC(=S)NC(=O)c1ccco1	inactive
O=C(CCc1ccccc1)NNC(=S)NC(=O)c1ccc(Cl)cc1	inactive
CN(CCOc1ccc(Cl)cc1)CC(O)c1ccccc1 (stereo not drawn)	inactive
Cc1onc(-c2ccccc2)c1C(=O)NC(=S)NNC(=O)c1ccco1	inactive
CC(NCCC1(Cc2ccccc2Cl)CCOC(C)(C)C1)c1cccs1 (stereo not drawn)	inactive
CN(C)C(CNC(=S)Nc1ccc(F)cc1)c1cccnc1 (stereo not drawn)	inactive
O=C(COc1ccccc1)NNC(=S)NC(=O)c1ccc(Cl)cc1Cl	inactive
CCN1CCN(c2c(S(=O)(=O)c3ccc(C)c(C)c3)cnc3ccc(F)cc23)CC1	inactive
COc1ccc(C(CNC(=O)c2cccc(NS(=O)(=O)c3ccc(C)c(F)c3)c2)N(C)C)cc1 (stereo not drawn)	inactive
CCOC(=O)C1(CCOc2ccccc2)CCN(Cc2cnc(C)s2)CC1	inactive
COc1ccc(/C=C/CN2CCCC(C(=O)c3ccc(OC)c(F)c3)C2)cc1 (stereo not drawn)	inactive
O=S(=O)(c1ccc(Cl)cc1)N1CCN2CCCC2C1 (stereo not drawn)	inactive
OC(CNC1CCCc2ccccc21)COc1ccc2ccccc2c1 (stereo not drawn)	inactive
Cc1ccc2[nH]c3c(=O)n(CCc4cnc[nH]4)cnc3c2c1	inactive
Cc1ccn2cc(CCNC(=O)C3CC=CCC3C(=O)O)nc2c1 (stereo not drawn)	inactive
CCOC(=O)C1(CCOc2ccccc2)CCN(Cc2ccc(OC)c(O)c2)CC1	inactive
Cc1cc(OCCCn2ccnc2)cc(C)c1Cl	inactive
CCn1cc(CN2CCCC(C(=O)Nc3ccc(-c4nc5ccccc5[nH]4)cc3)C2)c(C)n1 (stereo not drawn)	inactive

Target: Short transient receptor potential channel 4 (Mus musculus) (UniProt Q9QUQ5)
Assay: calcium flux activators in TRPC4/5HT1a cells, counter-screen for TRPC4 activator project, cell-based, second counter screen, HEK293 TRPC4/5HT1a, Fluo-4 (AID 434977;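 active means calcium signal rise above buffer-control mean plus 5 SD in both duplicates, and also a hit in the primary screen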;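 on activation: plate controls were assay buffer for no effect and maximal serotonin response for full effect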)
Details: Fluo-4 calcium flux, at 10 µM; active compounds read high

Compound	activation	outcome
O=C(NC(=S)NNC(=O)[C@H]1C[C@@H]1c1ccccc1)c1cccc(F)c1	140% (active)	
NCCCn1c(C(=O)c2cc(Cl)c(N)c(Cl)c2)c2ccccc2[n+]1[O-]	67.1% (active)	
COC(=O)c1ccccc1N=Nc1c(N)[nH][nH]c1=O	51.2% (active)	
O=C(CNS(=O)(=O)c1ccc2ccccc2c1)NCCc1ccccn1		inactive
CC(c1cccnc1)N(CCN(C)C)C(=O)Nc1ccc(Cl)c(Cl)c1 (stereo not drawn)		inactive
Cc1ccc(C(=O)NC(=S)NNC(=O)c2ccccc2)cc1	72.6% (active)	
C=CCn1c(CCNC(=O)c2ccco2)nc2ccccc21	55% (active)	
CCOC(=O)[C@@H]1CCNC[C@@H]1c1ccccc1		inactive
Cc1sc2nc(CSc3ccccc3)nc(NCCN(C)C)c2c1C	15.2% (active)	
O=C(NCCc1cccc(Cl)c1)c1ccc(OC2CCN(Cc3ccccn3)CC2)cc1		inactive
CCOC(=O)C1(CCCc2ccccc2)CCN(Cc2cn(CC)nc2C)CC1		inactive
CCCN(CCC)CCCNC(=O)C1CCN(S(=O)(=O)c2cccc3nsnc23)CC1	54.7% (active)	
CCN1C(=O)c2cccc3c(S(=O)(=O)Nc4ccccc4OC)ccc1c23		inactive
CCCN(CCC)CCCNC(=O)C1CCC(CNS(=O)(=O)c2cccc3nsnc23)CC1 (stereo not drawn)	29.2% (active)	
CCN1CCN(c2ccc(S(=O)(=O)N3CCCCC3)cc2NC(=O)C(C)Oc2ccc(F)cc2)CC1 (stereo not drawn)	9.95% (active)	
O=C(Nc1nnc(-c2ccccc2Cl)o1)c1nc2ccccc2s1	91.4% (active)	
COc1ccc(-c2nn(-c3ccccc3)cc2CNCc2cccnc2)c(F)c1		inactive
Cc1ccc2oc(=O)c3cnn(CC(=O)NC4CCN(Cc5ccccc5)CC4)c3c2c1		inactive
CCCCC(=O)NNC(=S)NC(=O)c1ccc(C)cc1	15% (active)	
COc1cc(/C=C/C(=O)c2ccc3c(c2)OCO3)cc(Cl)c1O	69.2% (active)	

Compound	activation	outcome
CN(C)C(CNC(=O)C1CC(=O)N(Cc2ccccc2)C1)c1ccccc1 (stereo not drawn)		inactive
Cc1ccccc1OCC(=O)NNC(=S)NC(=O)c1ccco1	42.5% (active)	
O=C(CCc1ccccc1)NNC(=S)NC(=O)c1ccc(Cl)cc1	66.8% (active)	
CN(CCOc1ccc(Cl)cc1)CC(O)c1ccccc1 (stereo not drawn)	13.9% (active)	
Cc1onc(-c2ccccc2)c1C(=O)NC(=S)NNC(=O)c1ccco1	51.5% (active)	
CC(NCCC1(Cc2ccccc2Cl)CCOC(C)(C)C1)c1cccs1 (stereo not drawn)		inactive
CN(C)C(CNC(=S)Nc1ccc(F)cc1)c1cccnc1 (stereo not drawn)		inactive
O=C(COc1ccccc1)NNC(=S)NC(=O)c1ccc(Cl)cc1Cl	44.7% (active)	
CCN1CCN(c2c(S(=O)(=O)c3ccc(C)c(C)c3)cnc3ccc(F)cc23)CC1		inactive
COc1ccc(C(CNC(=O)c2cccc(NS(=O)(=O)c3ccc(C)c(F)c3)c2)N(C)C)cc1 (stereo not drawn)		inactive
CCOC(=O)C1(CCOc2ccccc2)CCN(Cc2cnc(C)s2)CC1	5.79% (active)	
COc1ccc(/C=C/CN2CCCC(C(=O)c3ccc(OC)c(F)c3)C2)cc1 (stereo not drawn)		inactive
O=S(=O)(c1ccc(Cl)cc1)N1CCN2CCCC2C1 (stereo not drawn)	18.1% (active)	
OC(CNC1CCCc2ccccc21)COc1ccc2ccccc2c1 (stereo not drawn)	30.1% (active)	
Cc1ccc2[nH]c3c(=O)n(CCc4cnc[nH]4)cnc3c2c1	33.2% (active)	
Cc1ccn2cc(CCNC(=O)C3CC=CCC3C(=O)O)nc2c1 (stereo not drawn)	59.9% (active)	
CCOC(=O)C1(CCOc2ccccc2)CCN(Cc2ccc(OC)c(O)c2)CC1		inactive
Cc1cc(OCCCn2ccnc2)cc(C)c1Cl	15.8% (active)	
CCn1cc(CN2CCCC(C(=O)Nc3ccc(-c4nc5ccccc5[nH]4)cc3)C2)c(C)n1 (stereo not drawn)	35.7% (active)	
